GLP1R inv ag = qHTS of GLP-1 Receptor Inverse Agonists (Inhibition Mode); Glucagon-like peptide 1 receptor (Homo sapiens), P43220; HEK293 GLP-1R CRE-luciferase, luminescence, 24 h; GLP-1R form is constitutively active; hit rate 1.6% among 410,000; Potency, µM (highest dose often 38.3 µM), usual class: inhibitors; also: nearly all actives have a fitted effect of over 55% in size
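Stable HEK293 clone (constitutively active GLP-1R + cAMP-response luciferase); 200 cells/uL plated, 12 h pre-culture, compound 24 hr, 37 deg C/5% CO2; detection reagent 12 min RT; luminescence.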
GLP-1R agonist = qHTS of GLP-1 Receptor Agonists | Glucagon-like peptide 1 receptor (Homo sapiens), P43220 | HEK293 GLP-1R CRE-luciferase, luminescence, 4-6 h; cells express a hypersensitive GLP-1R form | Potency, µM (highest dose often 45.6 µM), actives largely listed as activators | hit rate 0.007% among 380,000 | AID 624172, 2012
GLP1R cytotox = qHTS of GLP-1 Receptor Inverse Agonists: Cytotox Screen | HEK293 cAMP-luciferase reporter cells, luminescence, 24 h | Potency, µM (series often up to 38.3 µM), usual class: inhibitors | hit rate 0.13% among 410,000;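 also: loss of luciferase light is scored as toxicity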
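Cells in DMEM/10% Nu serum/1% pen-strep, 1536-well format. Pre-incubated 12 h, dosed with 23 nL compound, incubated a further 24 h. Luciferase detection, 12 min at room temp, luminescence.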
Tb PFK inh = qHTS Assay to Find Inhibitors of T. brucei phosphofructokinase; T. brucei PFK, ADP-Glo luminescence; AID 485367, 2010; hit rate 0.17% among 330,000; ATP-dependent 6-phosphofructokinase (Trypanosoma brucei brucei), O15648; Potency, µM (series often up to 57.5 µM), hits mostly inhibitors; also: nearly all actives have a fitted effect of over 60% in size
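Luminescent ADP detection (ADP-Glo, two-step: ATP depletion then ADP-to-ATP conversion for luciferase) reported PFK activity after 45 min room-temperature reaction of 1.25 nM enzyme with 0.5 mM F6P and 0.1 mM ATP at pH 8.0.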
Pin1 inh = qHTS Assay to Find Inhibitors of Pin1 | Pin1 FP peptide displacement, HiFluor488, 10 min | Potency, µM (highest dose often 115 µM), usual class: inhibitors | hit rate 0.009% among 390,000 | AID 504891, 2011; active = well fitted inhibition curve with a large enough effect in the polarisation, with a control signal flat, not every such curve was filed as active; inconclusive = small, poorly fitted or top-dose-only effect, or effect the other way, or a change in a side signal; inactive = no such curve, though single readings can be large or run the other way; the % refers to the polarisation
Target sequence (Q13526 whole entry, looked up): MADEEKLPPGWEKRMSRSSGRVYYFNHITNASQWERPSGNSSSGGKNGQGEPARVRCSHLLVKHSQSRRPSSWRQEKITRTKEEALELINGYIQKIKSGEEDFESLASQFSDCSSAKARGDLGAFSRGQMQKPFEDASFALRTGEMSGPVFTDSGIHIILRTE
Tb PGK inh = qHTS Assay to Find Inhibitors of Phosphoglycerate Kinase. hit rate 0.043% among 380,000. Phosphoglycerate kinase, glycosomal (Trypanosoma brucei brucei), P07378. Potency, µM (titrated, usually from 57.5 µM), most hits filed as inhibitors. PGK/GAPDH coupled, Kinase-Glo luminescence, 60 min; also: nearly all actives have a fitted effect of over 60% in size
Target sequence (P07378 whole entry, looked up): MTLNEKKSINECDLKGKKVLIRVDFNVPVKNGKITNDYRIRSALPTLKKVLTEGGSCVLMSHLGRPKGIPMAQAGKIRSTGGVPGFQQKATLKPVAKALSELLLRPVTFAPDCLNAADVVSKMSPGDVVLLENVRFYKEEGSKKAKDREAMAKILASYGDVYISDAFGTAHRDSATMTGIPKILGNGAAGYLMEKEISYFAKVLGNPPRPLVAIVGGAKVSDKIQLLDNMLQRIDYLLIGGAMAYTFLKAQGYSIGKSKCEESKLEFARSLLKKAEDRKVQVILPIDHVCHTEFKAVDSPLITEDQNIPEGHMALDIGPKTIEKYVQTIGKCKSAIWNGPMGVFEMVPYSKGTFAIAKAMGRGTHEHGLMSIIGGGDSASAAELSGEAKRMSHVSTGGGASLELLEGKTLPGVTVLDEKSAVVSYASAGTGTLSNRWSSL
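Luminescent ATP detection (Kinase-Glo Plus) follows a 60-minute room-temperature incubation, with wells lacking PGK as controls. Buffer: 100 mM TEA (pH 7.6), 5 mM MgCl2, 0.01% Tween-20. Coupling enzyme GAPDH (100 nM final) supplies unstable 1,3-BPG in-well.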
Of the large screens only hits and unclear results are named; the others gave an inactive call. Hits are enriched below; roughly 1.8% of the tested compounds scored in any of these assays. Unless noted, calls follow the shape of the dose curve; as a rule, active = well fitted curve in the direction sought with a large enough effect; inconclusive = small, poorly fitted or top-dose-only effect, or another doubt; inactive = no such curve, though single readings can be large; an effect the other way counts as inactive or inconclusive.

COc1ccc(/C=N/Nc2nccnc2Cl)cc1	GLP1R inv ag 11µM, GLP1R cytotox inconclusive, Tb PGK inh inconclusive
Cn1c(NCc2ccccc2)nc2cc(-c3ccccc3)sc2c1=O	none (no result: Tb PFK inh, Pin1 inh, Tb PGK inh)
Cc1ccccc1S(=O)(=O)N1[C@@H](c2ccc(Cl)cc2)C(C(=O)O)=CC[C@H]1c1ccc(Cl)cc1	GLP1R inv ag 8.9µM (no result: Pin1 inh)
O=c1c2ccccc2cnn1Cc1ccc(Cl)c(Cl)c1	GLP1R inv ag 10µM
CC1CCC2(CC1)NC(=O)N(Cc1cccc(C(F)(F)F)c1)C2=O (stereo not given)	GLP1R inv ag 2.2µM
CCOC(=O)c1ccc(CN(Cc2ccc(Br)cc2)S(=O)(=O)c2cccc(C(F)(F)F)c2)cc1	none (no result: GLP-1R agonist, Tb PFK inh)
OCC1(Cc2ccccc2F)CCCN(Cc2c(F)ccc(F)c2F)C1 (stereo not given)	GLP1R inv ag 11µM
CSc1ccc(NC(=O)Nc2cccn(Cc3ccccc3F)c2=O)cc1	GLP1R inv ag inconclusive
COc1ccccc1NC(=O)c1cc2cc(Br)ccc2cc1O	GLP1R inv ag 6.3µM (no result: Tb PGK inh)
O=S1(=O)N=C(Sc2cccc3cccnc23)c2ccccc21	none (no result: GLP1R inv ag, GLP-1R agonist, GLP1R cytotox, Tb PFK inh, Tb PGK inh)
COc1ccc(Nc2ncnc3c2c(C)c(C)n3CCCN(C)C)cc1	GLP1R inv ag 11.2µM
Cc1nc2nc(NCc3ccc(Br)cc3)[nH]n2c(=O)c1Cc1ccccc1	none (no result: GLP-1R agonist, Tb PFK inh)
CCCCCC1CC1C(=O)N/N=C/c1ccc(N(C)C)cc1 (stereo not given)	GLP1R inv ag 7.9µM
CCCCCn1c(C)c2c(OCC)cccc(=O)c2c1C	GLP1R inv ag 10µM
Cc1ccnc(NS(=O)(=O)c2ccc(NC(=O)C(C)(C)Oc3ccc(Cl)cc3)cc2)n1	none (no result: GLP-1R agonist, Tb PFK inh)
COc1ccc(CCNC(=O)CCc2cn(Cc3ccccc3Cl)c3ccccc23)c(OC)c1	GLP1R inv ag inconclusive (no result: GLP-1R agonist, Tb PFK inh)
COc1ccc(NC(=O)C2=C(C)C(=O)OC23CCC(C)CC3)cc1Cl (stereo not given)	GLP1R inv ag 7.9µM, Pin1 inh inconclusive
CC(=O)NNC(=O)c1[nH]c2ccc(Br)cc2c1-c1ccccc1	GLP1R inv ag 10µM
CN(C)CCOCCOc1ccc(Cl)cc1C(C)(C)C	GLP1R inv ag 5.6µM, GLP1R cytotox inconclusive
COC(=O)c1ccc(N/C=C\C(=O)c2ccc3c(c2)OCO3)cc1	none
COc1ccc(CCn2c(N)cc(=O)[nH]c2=O)cc1OC	none
Cc1ccc(NC(=O)CN2C(=O)S/C(=C\c3ccc(-c4cccc(C(=O)O)c4C)o3)C2=O)cc1	none (no result: GLP1R inv ag, GLP-1R agonist, GLP1R cytotox, Pin1 inh, Tb PGK inh)
S=C1Nc2ccccc2CS1	GLP1R inv ag inconclusive, GLP1R cytotox inconclusive (no result: Tb PFK inh, Pin1 inh)
COc1ccc(C2c3c(ncn(CCCc4ccccc4)c3=N)Oc3ccc4ccccc4c32)cc1OC (stereo not given)	none (no result: GLP1R inv ag, GLP-1R agonist, GLP1R cytotox, Tb PFK inh, Tb PGK inh)
CCN(CC)S(=O)(=O)c1ccc(N2CCN(c3ccccc3OC)CC2)c(N)c1	GLP1R inv ag 10µM
CCC1CN(C(=O)NCc2cccc(OC)c2)c2cc(Cl)ccc2O1 (stereo not given)	GLP1R inv ag 11µM
O=C(Nc1nn(Cc2ccc(Cl)cc2)cc1Br)c1ccc(COc2ccccc2Cl)o1	GLP1R inv ag 5µM
CCN(CC)CCOCCOC(=O)C(CC)(CC)c1ccccc1 (tested in a mixture with another compound)	none (no result: GLP1R inv ag, GLP1R cytotox, Tb PFK inh, Pin1 inh, Tb PGK inh)
Cc1ccccc1NC(=O)Cn1c(=O)n(CCc2ccccc2)c(=O)c2sc3ccccc3c21	none (no result: Tb PFK inh)
CCOc1ccccc1CN1CCN(CC2CC2)CC1CCO (stereo not given)	none
O=C(Nc1nc(-c2cccc([N+](=O)[O-])c2)cs1)C(c1ccccc1)c1ccccc1	GLP1R inv ag 1.58µM
COc1ccc(-c2nc(NC(=O)c3[nH]c(C)c(C(C)=O)c3C)sc2C)cc1	GLP1R inv ag 13µM
O=C(Nc1cccc2ccccc12)OC1C=CS(=O)(=O)C1 (stereo not given)	GLP1R inv ag 10µM
CCOc1cc(/C=N/O)ccc1OS(=O)(=O)c1ccc(C)cc1	GLP1R inv ag inconclusive
Cc1cc(C)c(S(=O)(=O)Nc2ccc3c4c(cccc24)CC3)c(C)c1	GLP1R inv ag 4.5µM, Pin1 inh inconclusive
N#C/C(=C\c1ccc(OCc2cccc(C(=O)O)c2)cc1)C(=O)NCc1ccco1	GLP1R inv ag 8.91µM
c1ccc(-c2ccc(-c3cnc4n3CCCCC4)cc2)cc1	GLP1R inv ag 5.01µM, GLP1R cytotox inconclusive
OCCn1c(-c2ccc3c(c2)OCO3)csc1=Nc1ccccc1	GLP1R inv ag 3.5µM
COc1ccccc1-c1sc2cc3c(cc2c1-c1ccc(OCCN2CCCCC2)cc1)OCO3	GLP1R inv ag 12.6µM, GLP1R cytotox inconclusive, Pin1 inh inconclusive
CCOC(=O)c1ccc2c(c1)N(CC(=O)Nc1ccc(CC)cc1)C(=O)c1ccccc1S2	none (no result: Tb PFK inh)
NC(=O)C1CCN(c2nccc(Cl)n2)CC1	none (no result: GLP1R inv ag, GLP-1R agonist, GLP1R cytotox, Tb PFK inh, Tb PGK inh)
CCCCc1nc(NCCNC(=O)c2ccccc2)c(C#N)c2c1CSC(C)(C)C2	GLP1R inv ag 8.91µM, GLP1R cytotox inconclusive
CC(C)N1CCCC(C)(C(=O)Nc2cccc(Oc3ccccc3)c2)C1 (stereo not given)	GLP1R inv ag inconclusive, GLP-1R agonist inconclusive (no result: Tb PFK inh, Pin1 inh, Tb PGK inh)
CCCCCC(O)(c1ccccc1)C(CN1CCOCC1)c1ccccc1 (stereo not given)	GLP1R inv ag 10µM
COc1ccc(CCn2c(N)cc(=O)[nH]c2=S)cc1OC	GLP-1R agonist 10µM
O=C(c1ccco1)N1CCC(c2nc3c(nnn3Cc3ccccc3Cl)c(=O)[nH]2)CC1	none
CCOC(=O)C1CCC(CN(Cc2ccc(OC)cc2)S(=O)(=O)c2ccc(F)c(C(=O)Nc3c(C)cccc3C)c2)CC1 (stereo not given)	GLP1R inv ag 2µM (no result: GLP-1R agonist, Tb PFK inh)
